Values joined by “and” are separate entries in the source; they are usually repeats but may differ in a detail not shown here. Equal entries are not always repeated.

One test has as its system HGGX39 (paediatric high-grade glioma line). In words: growth inhibition (% activity, log2 RLU normalised to DMSO / staurosporine); higher = more growth inhibition. Conditions: 33 µM. Summed up:
(§1)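 Approved drugs, at a single final concentration of about 33 μM, were applied in triplicate to pHGG cell lines and H9-derived neural stem cells for 7 days at 37 °C, 5% CO2. The growth-inhibition value is the replicate median of log2-transformed CellTiter-Glo luminescence normalised per plate to % activity between solvent and positive control wells.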
`C#C[C@]1(O)C=C[C@H]2[C@@H]3CCC4=CC(=O)CC[C@@H]4[C@H]3CC[C@@]21CC`: the growth inhibition amounted to 1.48%.
Same read-out and setting: then `NCC(O)c1ccc(O)cc1` (stereo not drawn), with 2.12%.
As for `COc1ccc(OC)c(C(O)C(C)N)c1` (stereo not drawn), the growth inhibition was found to be 3.05%.
Turning to `CC(C)c1c(CN(C)C(C)Cc2ccccc2)n(C)n(-c2ccccc2)c1=O` (stereo not drawn), the growth inhibition is -0.152%.
The same measure, in the same setting: the figure for `Cc1cccc(C)c1NC1=NCCCS1` is -0.494%; for `CN(C)C1C(=O)C(C(N)=O)=C(O)C2(O)C(=O)C3=C(O)c4c(O)cccc4C(C)(O)C3CC12` (stereo not drawn) it is 1.88%.
Same read-out and setting: the figure for `Nc1nc(N)nc(NC2CC2)n1` is 0.614%; for `C=CC[C@]1(O)CC[C@H]2[C@@H]3CCC4=CC(=O)CCC4=C3C=C[C@@]21C` it is 1.7%; for `COc1ccc(C(=O)N2CCCC2=O)cc1` it is -0.804%.
On the same count and under the same terms, then `N[C@@H]1C[C@H]1c1ccccc1.N[C@H]1C[C@@H]1c1ccccc1`, with 5.28%; and `Cn1c(CCCC(=O)O)nc2cc(N(CCCl)CCCl)ccc21`, with 4.99%; and `C[C@]12CC[C@H](O)CC1=CC[C@@H]1[C@@H]2CC[C@]2(C)C(=O)CC[C@@H]12`, with 3.44%.
In the case of `C[C@@H]1O[C@@H](O[C@H]2C[C@@H](O)[C@]3(CO)[C@H]4[C@H](O)C[C@]5(C)[C@@H](C6=CC(=O)OC6)CC[C@]5(O)[C@@H]4CC[C@]3(O)C2)[C@H](O)[C@H](O)[C@H]1O`, the growth inhibition is 54.5%.
On the same count and under the same terms, then `CCC1=C[C@H]2CN3CCc4c([nH]c5ccccc45)[C@](C(=O)OC)(C2)[C@H]13`, with -1.76%.
Same read-out and setting: then `C[C@]12CC[C@H]3[C@@H](CC[C@@]45O[C@@H]4C(O)=C(C#N)C[C@]35C)[C@@H]1CC[C@@H]2O`, with 3.74%; and `CCCCCCCCCCCCCCCC[n+]1ccccc1`, with 59.6%; and `CC(NC(C)(C)C)C(=O)c1cccc(Cl)c1` (stereo not drawn), with 1.55%.
Same read-out and setting: then `C=CCN.ClCC1CO1` (stereo not drawn), with 2.03%; and `CC(O)(CS(=O)(=O)c1ccc(F)cc1)C(=O)Nc1ccc(C#N)c(C(F)(F)F)c1` (stereo not drawn), with 1.55%; and `C[C@]12CCC(=O)C=C1C=C[C@@H]1[C@@H]2CC[C@@]2(C)[C@H]1CC[C@@]2(O)CCC(=O)O`, with 0.878%.
`Cc1c(N)nc(C(CC(N)=O)NCC(N)C(N)=O)nc1C(=O)NC(C(=O)NC(C)C(O)C(C)C(=O)NC(C(=O)NCCc1nc(-c2nc(C(=O)NCCC[S+](C)C)cs2)cs1)C(C)O)C(O[C@@H]1O[C@@H](CO)[C@@H](O)[C@H](O)[C@@H]1O[C@H]1O[C@H](CO)[C@@H](O)[C@H](OC(N)=O)[C@@H]1O)c1cnc[nH]1` (stereo partly drawn): the growth inhibition came to 8.29%.
Consider `CC(=O)OC1CN2CCC1CC2` (stereo not drawn), for which the growth inhibition came to 1.15%.
Same read-out and setting: then `COc1cc2c(cc1OC)[C@@]13CCN4CC5=CCO[C@H]6CC(=O)N2[C@H]1[C@H]6[C@H]5C[C@H]43`, with 5.09%.
As for `C/C=C(\C)C(=O)N[C@@H](c1ccccc1)[C@@H](O)C(=O)O[C@H]1C[C@@]2(O)[C@@H](OC(=O)c3ccccc3)[C@@H]3[C@]4(OC(C)=O)CO[C@@H]4C[C@H](O)[C@@]3(C)C(=O)[C@H](OC(C)=O)C(=C1C)C2(C)C`, the growth inhibition came out at 33.6%.
Still for that read-out and setting: the figure for `CN1[C@@H]2C[C@@H](OC(=O)[C@H](CO)c3ccccc3)C[C@H]1[C@@H]1O[C@@H]12` is -2.31%; for `CC(C)NCC(O)c1ccccc1Cl` (stereo not drawn) it is 2.3%.
On the same count and under the same terms, then `CC[C@@]1(O)C(=O)OCc2c1cc1n(c2=O)Cc2cc3ccccc3nc2-1`, with 39.5%; and `CN(C)C(=O)Oc1ccc[n+](C)c1`, with 0.907%; and `CCN(C)C(=O)Oc1cccc([C@H](C)N(C)C)c1`, with 1.41%.
As for `C#C[C@]1(O)CC[C@H]2[C@@H]3CCC4=CC(=O)CC[C@]4(C)[C@H]3CC[C@@]21C`, the growth inhibition turned out to be 1.6%.
Same read-out and setting: the figure for `OC(c1ccccc1)(c1ccccc1)C1CCNCC1` is -0.475%; for `O=P1(N(CCCl)CCCl)NCCCO1` (stereo not drawn) it is -1.32%.
Same read-out and setting: the figure for `CC[C@@H](C(N)=O)N1CCCC1=O` is -1.17%; for `CN1C(=O)CCS(=O)(=O)C1c1ccc(Cl)cc1` (stereo not drawn) it is 2.2%; for `O=C(O)c1nn(Cc2ccc(Cl)cc2Cl)c2ccccc12` it is 1.2%.
With `CNC1CC(N)C(O)C(OC2OC(CO)C(O)C3OC4(OC(C(N)CO)C(O)C(O)C4O)OC23)C1O` (stereo not drawn), the growth inhibition is -0.261%.
For the compound `CN(C)[C@@H]1C(=O)C(C(N)=O)=C(O)[C@@]2(O)C(=O)C3=C(O)c4c(O)cccc4[C@@](C)(O)[C@H]3[C@H](O)[C@@H]12`, the growth inhibition was 2.88% and -0.945%.
Still for that read-out and setting: the figure for `O=c1[nH]c2ccccc2n1CCCN1CCC(n2c(=O)[nH]c3cc(Cl)ccc32)CC1` is 3.76%; for `CN1C(=O)COc2c(C(=O)NC3CN4CCC3CC4)cc(Cl)cc21` (stereo not drawn) it is 2.32%.

In the next test the test system is HGGX6 (H3.3 G34R paediatric high-grade glioma line). Described as above. The settings on record: 33 µM. Summed up:
as §1
On to `C#C[C@]1(O)C=C[C@H]2[C@@H]3CCC4=CC(=O)CC[C@@H]4[C@H]3CC[C@@]21CC`, for which the growth inhibition is 3.32%.
Same read-out and setting: then `NCC(O)c1ccc(O)cc1` (stereo not drawn), with -2.95%.
Still for that read-out and setting: the figure for `COc1ccc(OC)c(C(O)C(C)N)c1` (stereo not drawn) is 1.53%; for `CC(C)c1c(CN(C)C(C)Cc2ccccc2)n(C)n(-c2ccccc2)c1=O` (stereo not drawn) it is -0.564%.
For `Cc1cccc(C)c1NC1=NCCCS1`, the growth inhibition came to 0.819%.
For the compound `CN(C)C1C(=O)C(C(N)=O)=C(O)C2(O)C(=O)C3=C(O)c4c(O)cccc4C(C)(O)C3CC12` (stereo not drawn), the growth inhibition was -0.661%.
Same read-out and setting: then `Nc1nc(N)nc(NC2CC2)n1`, with -0.225%.
Still for that read-out and setting: then `C=CC[C@]1(O)CC[C@H]2[C@@H]3CCC4=CC(=O)CCC4=C3C=C[C@@]21C`, with 1.91%; and `COc1ccc(C(=O)N2CCCC2=O)cc1`, with -0.258%.
Same read-out and setting: the figure for `N[C@@H]1C[C@H]1c1ccccc1.N[C@H]1C[C@@H]1c1ccccc1` is 2.4%; for `Cn1c(CCCC(=O)O)nc2cc(N(CCCl)CCCl)ccc21` it is 3.4%; for `C[C@]12CC[C@H](O)CC1=CC[C@@H]1[C@@H]2CC[C@]2(C)C(=O)CC[C@@H]12` it is 4%.
In the case of `C[C@@H]1O[C@@H](O[C@H]2C[C@@H](O)[C@]3(CO)[C@H]4[C@H](O)C[C@]5(C)[C@@H](C6=CC(=O)OC6)CC[C@]5(O)[C@@H]4CC[C@]3(O)C2)[C@H](O)[C@H](O)[C@H]1O`, the growth inhibition came out at 51.4%.
The same measure, in the same setting: then `CCC1=C[C@H]2CN3CCc4c([nH]c5ccccc45)[C@](C(=O)OC)(C2)[C@H]13`, with -3.94%; and `C[C@]12CC[C@H]3[C@@H](CC[C@@]45O[C@@H]4C(O)=C(C#N)C[C@]35C)[C@@H]1CC[C@@H]2O`, with 0.2%.
Still for that read-out and setting: then `CCCCCCCCCCCCCCCC[n+]1ccccc1`, with 35.8%; and `CC(NC(C)(C)C)C(=O)c1cccc(Cl)c1` (stereo not drawn), with 0.445%.
Take `C=CCN.ClCC1CO1` (stereo not drawn): the growth inhibition was -0.039%.
On the same count and under the same terms, the figure for `CC(O)(CS(=O)(=O)c1ccc(F)cc1)C(=O)Nc1ccc(C#N)c(C(F)(F)F)c1` (stereo not drawn) is 0.395%.
Turning to `C[C@]12CCC(=O)C=C1C=C[C@@H]1[C@@H]2CC[C@@]2(C)[C@H]1CC[C@@]2(O)CCC(=O)O`, the growth inhibition was -0.966%.
With `Cc1c(N)nc(C(CC(N)=O)NCC(N)C(N)=O)nc1C(=O)NC(C(=O)NC(C)C(O)C(C)C(=O)NC(C(=O)NCCc1nc(-c2nc(C(=O)NCCC[S+](C)C)cs2)cs1)C(C)O)C(O[C@@H]1O[C@@H](CO)[C@@H](O)[C@H](O)[C@@H]1O[C@H]1O[C@H](CO)[C@@H](O)[C@H](OC(N)=O)[C@@H]1O)c1cnc[nH]1` (stereo partly drawn), the growth inhibition was found to be 4.24%.
As for `CC(=O)OC1CN2CCC1CC2` (stereo not drawn), the growth inhibition was -1.32%.
`COc1cc2c(cc1OC)[C@@]13CCN4CC5=CCO[C@H]6CC(=O)N2[C@H]1[C@H]6[C@H]5C[C@H]43`: the growth inhibition was -3.27%.
Same read-out and setting: then `C/C=C(\C)C(=O)N[C@@H](c1ccccc1)[C@@H](O)C(=O)O[C@H]1C[C@@]2(O)[C@@H](OC(=O)c3ccccc3)[C@@H]3[C@]4(OC(C)=O)CO[C@@H]4C[C@H](O)[C@@]3(C)C(=O)[C@H](OC(C)=O)C(=C1C)C2(C)C`, with 19.9%.
On the same count and under the same terms, the figure for `CN1[C@@H]2C[C@@H](OC(=O)[C@H](CO)c3ccccc3)C[C@H]1[C@@H]1O[C@@H]12` is -3.37%.
Still for that read-out and setting: then `CC(C)NCC(O)c1ccccc1Cl` (stereo not drawn), with 1.8%; and `CC[C@@]1(O)C(=O)OCc2c1cc1n(c2=O)Cc2cc3ccccc3nc2-1`, with 13.4%; and `CN(C)C(=O)Oc1ccc[n+](C)c1`, with 0.761%.
As to `CCN(C)C(=O)Oc1cccc([C@H](C)N(C)C)c1`, the growth inhibition worked out at 0.109%.
The same measure, in the same setting: then `C#C[C@]1(O)CC[C@H]2[C@@H]3CCC4=CC(=O)CC[C@]4(C)[C@H]3CC[C@@]21C`, with 0.344%; and `OC(c1ccccc1)(c1ccccc1)C1CCNCC1`, with 0.616%.
Same read-out and setting: then `O=P1(N(CCCl)CCCl)NCCCO1` (stereo not drawn), with -0.517%.
The same measure, in the same setting: the figure for `CC[C@@H](C(N)=O)N1CCCC1=O` is -3.23%.
In the case of `CN1C(=O)CCS(=O)(=O)C1c1ccc(Cl)cc1` (stereo not drawn), the growth inhibition turned out to be 1.29%.
As for `O=C(O)c1nn(Cc2ccc(Cl)cc2Cl)c2ccccc12`, the growth inhibition is -0.667%.
Still for that read-out and setting: the figure for `CNC1CC(N)C(O)C(OC2OC(CO)C(O)C3OC4(OC(C(N)CO)C(O)C(O)C4O)OC23)C1O` (stereo not drawn) is 1.68%.
As for `CN(C)[C@@H]1C(=O)C(C(N)=O)=C(O)[C@@]2(O)C(=O)C3=C(O)c4c(O)cccc4[C@@](C)(O)[C@H]3[C@H](O)[C@@H]12`, the growth inhibition is 1.26% and -1.1%.
For `O=c1[nH]c2ccccc2n1CCCN1CCC(n2c(=O)[nH]c3cc(Cl)ccc32)CC1`, the growth inhibition stood at 1.12%.
Take `CN1C(=O)COc2c(C(=O)NC3CN4CCC3CC4)cc(Cl)cc21` (stereo not drawn): the growth inhibition worked out at 3.19%.

The values are drawn from the supplement of paper PMC8253809.
